Screening data deposited in PubChem by several laboratories.
H9c2 protect: modulators protecting cardiomyocytes from myocardial damage. 360,000 compounds, 0.63% hits. AID 588492. protection from H2O2 cell death, % at 20 µM. H9c2 cardiomyocytes, H2O2 injury protection, ATPLite, 2 h;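 active means compounds giving at least 50% protection of heart cells from peroxide-induced death in the single-dose screen, raw or plate-pattern-corrected value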
aDG glyco act: increases alpha dystroglycan glycosylation | Pro5-aDG cells, alpha-DG glycosylation AlphaScreen (IIH6); 0% Pro5, 100% B10-LARGE cell signal | activation, % at 10 µM | 360,000 compounds, 0.22% hits;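 active means activation of at least 8% versus controls, or a plate z-score of at least 8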;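 further: Pro5 are CHO cells carrying HIG-tagged alpha-DG that lacks glycosylation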
MPTP block: permeability transition pore inhibition | isolated mouse mitochondria, Ca2+ swelling absorbance, 30 min | inhibition, % at 10 µM | 360,000 compounds, 1.4% hits | AID 602449;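 active means inhibition of 50% or more, scaled per plate between neutral and stimulator controls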
FAS TE block: FAS thioesterase (human) inhibition. P49327. recombinant FAS-TE, OMFH fluorogenic substrate, fluorescence endpoint. inhibition, % at 15 µM. 360,000 compounds, 0.67% hits. AID 602261;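 active means compounds whose normalised, plate-corrected inhibition of enzyme fluorescence in the single-dose primary screen is 50% or more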
CR mimetic SO: yeast age-related superoxide inhibition as caloric restriction mimetic. S. cerevisiae aged cells, superoxide DHE fluorescence; hits give low values. superoxide response (% of plate mean), % at 10 µM. 330,000 compounds, 0.18% hits;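 active means superoxide response under a set limit, about three screen SD below normal, cut at about 65% in these data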;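 further: yeast aged for seven days with compound at 30 °C before DHE staining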
Mot1-301 SUMO: inhibitors of SUMOylation pathway: yeast Mot1-301 growth rescue | S. cerevisiae Mot1-301 growth rescue, ATP luminescence, 38.5C; percent above DMSO median, 100 means doubled | growth rescue, % at 18.8 µM | 320,000 compounds, 1% hits;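 active means every valid replicate shows activation above 250% relative to neutral control wells; inactive means the rest, any valid replicate at or below 250%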
Large screens that a line does not name were inactive. The list is not random: actives were taken first. Their share in the collection is about 3.8%.

O=C(c1ccc(-n2cnnn2)cc1)N1CCOCC1	Mot1-301 SUMO 303
Cn1c(C(=O)NCc2cccs2)cc2c(=O)n(C)c3ccccc3c21	H9c2 protect 68
CCN(C(=O)CCN1C(=O)S/C(=C\c2ccccc2)C1=O)C1CCS(=O)(=O)C1 (configuration not stated)	none
O=C(Oc1ccccc1)c1cc(O)c(O)c(O)c1	H9c2 protect 75 (no result: CR mimetic SO, Mot1-301 SUMO)
CCOC(=O)c1ccc(-c2ccc3ncnc(NCc4csc(C)n4)c3c2)o1	H9c2 protect 68 (no result: CR mimetic SO, Mot1-301 SUMO)
O=C(CCCC(=O)N(c1ccc2c(c1)OCCO2)C(C(=O)NC1CCCCC1)c1ccc(F)cc1)Nc1ccccn1 (configuration not stated)	none
CCN(CC)C1CC(=O)N(c2cccc(C)c2)C1=O (configuration not stated)	Mot1-301 SUMO 285 (no result: H9c2 protect, aDG glyco act, MPTP block, FAS TE block)
O=C(NNc1nc2ccccc2s1)Nc1ccc(F)cc1	none
O=C(CCN1C(=O)/C(=C/c2cccs2)SC1=S)Nc1ccccc1O	none
CCCCN1C[C@H](c2ccc(OC)cc2)[C@@H](CC(=O)Nc2ccc(Br)cc2)C1=O	none (no result: CR mimetic SO, Mot1-301 SUMO)
Brc1ccc(-c2nn3c(-c4ccccn4)nnc3s2)o1	H9c2 protect 52
Oc1c(Br)cc(Br)cc1C=Nc1cccc2ncccc12	H9c2 protect 64
CCCCN(C(=O)c1ccccc1OCc1ccc(F)cc1)c1c(N)n(CC(C)C)c(=O)[nH]c1=O	none
COc1ccc(S(=O)(=O)N(C)c2ccc(C(=O)N3CCC(C(N)=O)CC3)cc2)cc1OC	Mot1-301 SUMO 345
CC(=O)Nc1cccc(-c2cc(NC=O)c3ncc(-c4ccc(C(C)=O)cc4)n3c2)c1	H9c2 protect 93 (no result: CR mimetic SO, Mot1-301 SUMO)
CC/S(C)=N/S(=O)(=O)c1ccc(C)cc1 (configuration not stated)	none
O=C(COC(=O)Cn1[nH]c(=O)c2ccccc2c1=O)NNC(=O)c1ccccc1	H9c2 protect 93
O=C(Nc1cccnc1)c1ccc(COc2cc(Cl)ccc2Cl)o1	none
CCCc1nc2ccccc2c(=O)n1/N=C/c1ccccc1O	H9c2 protect 56
COc1cccc(NC(=O)CN(C)C(=O)c2ccc(NC(=O)CC3SC(N4CCCC4)=NC3=O)cc2)c1 (configuration not stated)	none (no result: CR mimetic SO, Mot1-301 SUMO)
Cc1cccc2cc(/C=N/NC(=O)c3ccncc3)c(Cl)nc12	none
CC(OC(=O)Cn1[nH]c(=O)c2ccccc2c1=O)C(=O)Nc1ccc(F)cc1 (configuration not stated)	H9c2 protect 62
Oc1ccc(NC(=S)Nc2ccccc2)cc1	none
COc1cccc(/C=N/NC(=O)c2nc(-c3ccccc3)cc(-c3ccccc3)n2)c1	H9c2 protect 89
O=C(N/N=C/c1ccccn1)c1cccc([N+](=O)[O-])c1	H9c2 protect 61
O=C(N/N=C/c1cc2cc3c(cc2nc1Cl)OCCO3)c1ccccc1O	none
Cc1ccc(/C=C2\SC(=S)N(CCCC(=O)NNC(=O)c3ccccc3O)C2=O)cc1	H9c2 protect 55
C[C@H]1C=C(C(=O)O)O[C@@H](OCc2ccc(CO)cc2)C1	none
Cc1ccc(N(CC(=O)NC(C)c2ccccc2)S(=O)(=O)c2c(C)noc2C)cc1 (configuration not stated)	none
CCOC(=O)C1=C(COC(=O)c2ccc([N+](=O)[O-])o2)NC(=O)NC1C (configuration not stated)	H9c2 protect 61
COc1ccc(S(=O)(=O)Nc2ccccc2-c2nc3ccccc3[nH]c2=O)cc1	none
Cc1cc(-c2n[nH]c(=S)n2/N=C/c2cccc(O)c2)n[nH]1	CR mimetic SO 65
CCCn1c(=O)c(C(=O)NNC(=O)c2ccccc2Cl)c(O)c2ccccc21	none
COC(=O)/C(C#N)=C/c1ccc(-c2ccc(S(N)(=O)=O)cc2)o1	none
O=C(Nc1cccc(C(F)(F)F)c1)c1cccnc1	none
N#CC(C#N)=C1C=CC=CN1/C(=C\c1ccco1)C(=O)c1ccc(Br)cc1	Mot1-301 SUMO 291
c1ccc(Cn2nnnc2C(c2ccccc2)N2CCN(c3nc4ccccc4s3)CC2)cc1 (configuration not stated)	none
